KDM4E inh – inhibitors of human JMJD2E histone demethylase; B2RXH2; JMJD2E catalytic domain, FDH-coupled NADH fluorescence (FDH is formaldehyde dehydrogenase); Potency, µM (titrated, usually from 57.1 µM), actives largely listed as inhibitors; 230,000 tested, 1.6% active; AID 2147; note: nearly all actives have a fitted effect of over 50% in size
Target sequence (B2RXH2 1-337 limits assumed): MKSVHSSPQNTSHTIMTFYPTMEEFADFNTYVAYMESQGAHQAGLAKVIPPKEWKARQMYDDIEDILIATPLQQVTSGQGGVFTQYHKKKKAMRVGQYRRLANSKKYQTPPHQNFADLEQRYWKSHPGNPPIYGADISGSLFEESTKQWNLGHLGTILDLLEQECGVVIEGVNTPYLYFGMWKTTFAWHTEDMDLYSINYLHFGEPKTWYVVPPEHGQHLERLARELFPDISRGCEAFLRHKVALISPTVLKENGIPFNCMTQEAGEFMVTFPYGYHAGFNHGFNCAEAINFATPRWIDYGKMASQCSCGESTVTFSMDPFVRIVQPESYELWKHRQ
PNC assembly inh – blocks assembly of the perinucleolar compartment | PC3M PTB-GFP, PNC prevalence imaging, 16 h; active compounds read low | 140,000 tested, 3.1% active | activity change (PNC), negative = inhibition, % at 10 µM;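 active = readout at or below -70, meaning at least 70% loss of cells showing the perinucleolar compartment, a nuclear body marking cancer cells; inconclusive = readout between -30 and a set limit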
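Read-out is percentage of cells bearing a perinucleolar compartment, from automated 20x imaging of fixed, Hoechst-stained PC3M PTB-GFP cells. Cells were seeded 4 h, then exposed 16 h to compound (23 nl of library stock) in duplicate plates.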
HPGD block – inhibitors of human 15-hydroxyprostaglandin dehydrogenase (HPGD); P15428; purified HPGD, NADH fluorescence kinetic, PGE2 substrate; Potency, µM, most hits filed as inhibitors; 150,000 tested, 4.3% active; AID 894
Target sequence (P15428 whole entry, looked up): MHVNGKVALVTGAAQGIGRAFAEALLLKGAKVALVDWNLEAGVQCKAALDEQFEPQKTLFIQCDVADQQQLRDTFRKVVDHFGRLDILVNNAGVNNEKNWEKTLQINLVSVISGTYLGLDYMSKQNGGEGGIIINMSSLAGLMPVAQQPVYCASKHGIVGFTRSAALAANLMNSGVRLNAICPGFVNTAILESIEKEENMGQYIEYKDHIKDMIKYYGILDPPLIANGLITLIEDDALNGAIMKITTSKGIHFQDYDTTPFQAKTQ
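20 nM HPGD preincubated 15 min at room temperature with compound in 50 mM Tris-HCl pH 8, 0.01% Tween 20. Started with 1 mM NAD+ and 30 uM prostaglandin E2; NADH fluorescence (360/450 nm) read 5 times over 30-s intervals, last minus first.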
ALDH1A1 block – ALDH1A1 (human) enzyme inhibition | P00352 | Purified ALDH1A1, NADH fluorescence, propionaldehyde substrate | Potency, µM (series often up to 75.3 µM), actives largely listed as inhibitors | 220,000 tested, 7.3% active | AID 1030
Numbers stand for hits; - = inactive; ? = inconclusive; . = not tested or not shown; [ ] = remark or other dose. Sampled rows, rich in hits. Any-hit rate of the full collection: about 11%. Unless noted, calls come from the whole dose curve; as a rule, active = well fitted inhibition curve with a large enough effect (not every such curve was filed as active); inconclusive = small, poorly fitted or top-dose-only effect, or another doubt; inactive = no such curve, though single readings can be large or run the other way.

SMILES	KDM4E inh	PNC assembly inh	HPGD block	ALDH1A1 block
C=C(C)CN=C1SC(C(=O)Nc2sc3c(c2C(=O)OC)CCC3)C(N)=C1C(N)=O (configuration not stated)	?	-	?	25µM
Cc1ccc(C(c2nnnn2C2CCCCC2)N(C)C2CCCCC2)cc1 (configuration not stated)	-	-	-	-
N#CCc1ccc(NS(=O)(=O)c2ccc(N3CCCC3=O)cc2)cc1	-	-	-	14µM
Nn1c(Cc2cccc3ccccc23)nnc1SCn1nnc2ccccc2c1=O	-	?	-	-
CC(C)C1CC(=O)NC(SCC(=O)Nc2ccc(Br)cc2)=C1C#N (configuration not stated)	-	?	-	8.9µM
CC(C)Oc1ccc(C2c3c(oc4ccccc4c3=O)C(=O)N2CCCN2CCOCC2)cc1 (configuration not stated)	?	-	-	8.9µM
COC(=O)c1c(NC(=O)c2ccco2)sc(C)c1C	?	-80.7	-	?
Cc1cccc(N2C(=O)CC(N3CCN(C(=O)c4ccccc4)CC3)C2=O)c1 (configuration not stated)	-	-	-	25µM
CN(C)CCN1C(=O)C(=O)/C(=C(/O)c2ccc3c(c2)OCCO3)C1c1ccccn1 (configuration not stated)	-	.	.	.
CCOC(=O)c1cc(C(C)(C)C)oc1CNC(=O)c1c(C)oc2c1CCCC2	-	-	-	18µM
CC(=O)Nc1ccc(NCN2C(=O)[C@@H]3[C@H]4CC[C@H](C4)[C@@H]3C2=O)cc1	-	-	-	?
O=[N+]([O-])c1ccc(Cl)c(CNc2ncnc3c2ncn3[C@@H]2CCCCO2)c1	.	.	3.5µM	-[13.5 µM]
Cc1c(N2CCCC2)cc2c(c1NC(=O)c1ccccc1Cl)C(C)(C)CC2(C)C	-	.	-	-[13.5 µM]
COc1ccc(N2C(=O)[C@@H]3[C@H](C2=O)[C@H]2c4ccccc4C=CN2[C@@H]3C(C)=O)cc1	?	-	?	32µM
COc1ccc(N=C2C(=Nc3ccc(OC)cc3)N(c3ccc(OC)cc3)C(=S)N2C(=O)c2ccc(OC)cc2)cc1	-	-	-	?
Cc1ccc(N=C2NC(=O)/C(=C/C=C/c3ccco3)S2)cc1	25µM	-	-	4.5µM
COc1cc(OC)c(/C=N/NC(=O)Cn2nc([N+](=O)[O-])cc2C)c(OC)c1	-	.	.	.
COCCCNC(=O)CCCOc1ccccc1	-	?	14µM	-
COc1ccccc1C1=Nn2c(COc3ccccc3)nnc2SC1	?	.	.	14µM
O=C(NCC1CCCO1)C(c1ccncc1)N(Cc1ccc(F)cc1)C(=O)CN1C(=O)c2ccccc2S1(=O)=O (configuration not stated)	-	-	-	13µM
O=C(CCc1n[nH]c(=O)[nH]c1=O)Nc1cccc([N+](=O)[O-])c1	-	.	.	-
O=C(Nc1ccc2c(c1)OCCO2)C1CCCN(S(=O)(=O)c2cccc3nsnc23)C1 (configuration not stated)	-	-113	-	-
COc1ccc(-c2csc(NC(=O)C3CCCO3)n2)cc1 (configuration not stated)	-	-	?	22µM
Cc1cc(C(=O)O)cc(S(=O)(=O)N2CCOCC2)c1C	-	-87	-	-
O=C(O)c1ccccc1C(=O)N1CCN(c2cccc(Cl)c2)CC1	-	?	-	?
SMILES	KDM4E inh	PNC assembly inh	HPGD block	ALDH1A1 block
CC1CC(=O)C2=C(C1)Nc1ncnn1C2c1ccccc1 (configuration not stated)	-	-	-	17.8µM
COc1cccc(/C=C/C2=CC3(C)CC2(C)C(c2cccc(OC)c2)CC3=O)c1 (configuration not stated)	.	.	.	-[13.5 µM]
Cc1ccc(Cn2ccc(NC(=O)c3cc(-c4ccc5c(c4)OCO5)on3)n2)cc1	?	-	?	-
Cn1cc(Br)c(C(=O)NC(=S)N2CCN(c3ccccn3)CC2)n1	-	-86	-	-
CC(c1ccccc1)n1cc(C(=O)NCC2CCCO2)nn1 (configuration not stated)	-	-100	-	-
CCCCCC(=O)NC(Cc1ccc(OC)c([N+](=O)[O-])c1)C(=O)O (configuration not stated)	-	.	.	13µM
C=CCn1c(Cc2ccccc2)n[nH]c1=S	-	.	.	-
O=C(c1ccc2c(c1)OCO2)C1CCCN(C(=O)Nc2ccc(F)cc2F)C1 (configuration not stated)	-	.	.	-
CCOc1cccc(C(=O)c2ccc(O)c(O)c2O)c1	10µM	.	15.8µM	1.58µM
Clc1c(Cl)c(Cl)c2n[nH]nc2c1Cl	-	.	.	.
Cc1cccc(NC(=O)CCC(=O)Nc2nnc(C(F)(F)F)s2)c1	-	.	.	.
O=[N+]([O-])c1cnc(N2CCCCC2)c([N+](=O)[O-])c1	-	?	-	18µM
Cc1cccc(N2C(=O)CC(N3CCN(c4ccccc4)CC3)C2=O)c1 (configuration not stated)	-	-	-	?
C[C@]12C[C@H](O)C3[C@@H](CCC4=CC(=O)CC[C@@]43C)[C@@H]1CC[C@@H]2C(=O)CO (some centres not stated)	-	.	-	-
O=C(Nc1ccc(N=Nc2ccccc2)cc1)c1cccc(Cl)c1	-	-111.2	-	-
COc1ccc(C(=O)N/N=C/c2cccc3cccnc23)cc1	?	-	-	?
OC(COCCOc1ccc(Br)cc1)CN1CCN(Cc2ccccc2)CC1 (configuration not stated)	-	-	-	-
COc1ccccc1-n1c(SCC(N)=O)nnc1-c1ccc(S(=O)(=O)N2CCCCC2)cc1	-	-	-	4.5µM
COc1ccc(CN(Cc2ccc(C(=O)O)cc2)C(=S)Nc2ccccc2F)cc1OC	-	.	.	13µM
Cc1ccc(C(=O)CSC2=C(C#N)C(c3ccco3)CC(=O)N2)c(C)c1 (configuration not stated)	-	-	?	?
Cc1ccc(S(=O)(=O)Nc2cccnc2Oc2ccc(Cl)cc2)cc1	-	.	.	0.02µM
COc1cc2c(cc1NC(=O)c1cccc(S(=O)(=O)N(C)C)c1)oc1ccccc12	?	-107.1	?	?
Cc1ccccc1CN(c1ccc(C(=O)Nc2ccccc2C(=O)NCc2ccco2)cc1)S(C)(=O)=O	-	?	?	?
CCOC(=O)Cc1nnc(NC(=O)CSc2nnc3c4ccccc4n(C(C)C)c3n2)s1	?	-	?	28µM
O=C1NC2(CCCCC2)C(=O)N1/N=C/c1ccccc1Br	-	.	.	4.47µM
SMILES	KDM4E inh	PNC assembly inh	HPGD block	ALDH1A1 block
COc1ccc(Cn2nnnc2CN2CCc3ccccc32)cc1	-	-	-	?
N#Cc1nc(-c2ccc(OCc3ccccc3)cc2)oc1NCCCn1ccnc1	?	-	?	?
Cn1c(=O)c(C(=O)COC(=O)c2cc(C(F)(F)F)nc3c(C(F)(F)F)cccc23)c(N)n(Cc2ccccc2)c1=O	-	.	-	-
O=C(Nc1cccnc1)c1cc(-c2cc(Cl)ccc2O)n[nH]1	-	.	.	.
COc1ccccc1C(=O)N/C(=C/c1cccc([N+](=O)[O-])c1)C(=O)Nc1cccc(C(=O)O)c1	-	.	.	-
COC(=O)c1ccc(N2C(=O)CC(SCCN)C2=O)cc1 (configuration not stated)	-	-	-	13µM
Cc1ccccc1-n1cnc2c(sc3nc(N4CCOCC4)c4c(c32)CCCC4)c1=O	-	.	.	?
CC(C)COc1ccc(C(=O)CCN2CCCCC2)cc1	-	-	-	0.1µM
CC(=O)c1c(C)[nH]c(C(=O)N2CCCCCC2)c1C	-	-	13µM	-
Cc1cc(/C=c2/sc3nc4ccccc4n3c2=O)c(C)n1-c1ccccn1	?	-	-	13µM
CCOC(=O)Cn1nnnc1CN(Cc1ccccc1)Cc1cc2cc(CC)ccc2[nH]c1=O	?	-	-	?
C[C@@H]1CC[C@H]2[C@H](C)[C@H]3CC[C@H]4C5[C@@H](O)CC6=CC(=O)CC[C@]6(C)[C@H]5C[C@H]4C3C(=O)N2C1 (some centres not stated)	-	.	-	-
COc1cc(C2/C(=C(/O)c3ccccc3)C(=O)C(=O)N2c2ccccn2)ccc1O (configuration not stated)	-	.	.	-
COc1cccc(Cn2c(=O)c(CCc3ccccc3)nc3cnc(OC)nc32)c1	.	.	-	-
O=C(c1ccc2c(c1)OCO2)[C@@H]1[C@@H]2C(=O)N(C3CCCCC3)C(=O)[C@@H]2C2c3ccccc3C=CN21 (some centres not stated)	?	-	-	3.5µM
COc1cccc(C(=O)Nc2cc3c(cc2C(C)=O)OCCO3)c1	?	-	-	-
Cc1ccc2nc(NC(=O)CSc3nc4c(c(=O)n3C)SC(C)C4)sc2c1 (configuration not stated)	-	-	?	14µM
